Rows were chosen to be rich in hits. Some 1.5% of all compounds tested hit in one or more screens of this group.
APEX1 inh: blocks human APE1 abasic DNA cleavage. AID 2517. recombinant APE1, TAMRA/BHQ-2 abasic DNA cleavage fluorescence. Potency, µM (top dose mostly 65.8 µM), inactives show top-dose activity change, negative = inhibition, hits mostly inhibitors. 350,000 compounds, 0.35% hits;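 also: potency is read from the fitted curve at half-maximal effect; plate controls were vehicle for no effect and reference inhibitor for full effect; nearly all actives have a fitted effect of over 55% in size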
Target sequence (P27695 whole entry, looked up): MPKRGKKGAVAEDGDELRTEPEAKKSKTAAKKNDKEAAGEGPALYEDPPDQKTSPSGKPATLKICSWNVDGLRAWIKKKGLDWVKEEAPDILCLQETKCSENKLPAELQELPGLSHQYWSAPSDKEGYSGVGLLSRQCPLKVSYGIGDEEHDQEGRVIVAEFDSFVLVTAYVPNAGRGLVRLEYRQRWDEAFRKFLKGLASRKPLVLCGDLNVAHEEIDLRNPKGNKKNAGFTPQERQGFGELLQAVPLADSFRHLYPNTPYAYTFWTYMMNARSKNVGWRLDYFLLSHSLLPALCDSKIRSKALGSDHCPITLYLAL
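APE1 at 0.75 nM final was preincubated with compound 15 min at room temperature, then 50 nM double-stranded THF abasic-site substrate (5'-TAMRA/3'-BHQ-2) was added. Fluorescence (ex 525/em 598 nm) was read kinetically; third-minus-first read gave activity.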
WRN helicase inh: blocks human WRN helicase | WRN helicase unwinding, fluorescent forked duplex, kinetic | Q14191 | 360,000 compounds, 0.46% hits | Potency, µM (doses to about 114 µM), for the others: top-dose activity change, negative = inhibition, usual class: inhibitors; also: potency is read from the fitted curve at half-maximal effect; nearly all actives have a fitted effect of over 55% in size
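Kinetic fluorescence helicase assay: unwinding of a quenched forked DNA duplex (100 nM final) with 2 mM ATP final raises red fluorescence (525/598 nm). Compounds sat 15 min at room temperature with 20 nM WRN beforehand.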
BLM inh: blocks DNA unwinding by human BLM helicase; P54132; recombinant BLM DNA unwinding, fluorescence dequenching; 350,000 compounds, 0.2% hits; Potency, µM (top dose mostly 56.1 µM), for the others: at the top dose activity change, negative = inhibition, usual class: inhibitors; AID 2528;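 also: potency is read from the fitted curve at half-maximal effect; plate controls were vehicle for no effect and no enzyme for full effect; nearly all actives have a fitted effect of over 35% in size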
PI5P4Ka inh: blocks human PI5P4K alpha kinase activity; P48426; PI5P4Kalpha enzyme, ADP-Glo luminescence, 60 min; stronger effect = lower value; max response, %; 330,000 compounds, 1.2% hits; AID 652105; active = max response of -50% or lower; inconclusive = between -30% and -50%; inactive = -30% or higher; also: value at the top dose of about 77 µM
Target sequence (P48426 whole entry, looked up): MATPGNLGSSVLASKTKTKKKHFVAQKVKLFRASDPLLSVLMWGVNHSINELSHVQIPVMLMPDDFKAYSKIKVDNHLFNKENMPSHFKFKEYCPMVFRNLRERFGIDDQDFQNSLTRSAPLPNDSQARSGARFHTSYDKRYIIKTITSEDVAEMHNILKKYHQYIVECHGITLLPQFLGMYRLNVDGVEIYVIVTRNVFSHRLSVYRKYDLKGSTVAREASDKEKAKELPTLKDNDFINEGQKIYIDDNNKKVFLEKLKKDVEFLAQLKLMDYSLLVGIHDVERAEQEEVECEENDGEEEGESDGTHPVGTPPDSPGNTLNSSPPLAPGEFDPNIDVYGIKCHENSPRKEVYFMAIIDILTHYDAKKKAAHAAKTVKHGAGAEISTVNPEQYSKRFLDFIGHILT
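PI5P4Kalpha ADP-Glo assay; 5 microM ATP final; 60 min RT reaction; HEPES pH 7.4/EGTA/CHAPS, 5% DMSO; controls lacking substrate or enzyme; luminescent end-point.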
FEN1 inhibitor: blocks human flap endonuclease 1; P39748; 390,000 compounds, 0.35% hits; Potency, µM (titrated, usually from 114 µM), inactives show top-dose activity change, negative = inhibition, most hits filed as inhibitors; Recombinant FEN1 flap cleavage, fluorescence, 15 min; also: potency is read from the fitted curve at half-maximal effect; nearly all actives have a fitted effect of over 65% in size
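Enzyme 10 nM, 15 min RT preincubation with compound; start with substrate 50 nM final; reads at 0 and 15 min; qHTS titration, four-parameter Hill fit.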
RECQ1 helicase: RECQ1 (human) helicase inhibition; P46063; RECQ1 DNA unwinding, red fluorescence kinetic read; Potency, µM (series often up to 57.3 µM), for the others: top-dose activity, negative = inhibition, usual class: inhibitors; 240,000 compounds, 0.54% hits; AID 2549;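 also: potency is read from the fitted curve at half-maximal effect; plate controls were vehicle for no effect and no enzyme for full effect; nearly all actives have a fitted effect of over 30% in size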
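50 nM RECQ1T1 preincubated 15 min with compound in Tris pH 8.0 buffer with MgCl2, DTT, Tween-20 and 2.5 ug/ml poly(dI-dC); started with 200 nM TAMRA/BHQ-2 forked duplex and 2 mM ATP. Unwinding read as fluorescence (525/598 nm), two reads 2 h apart.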
An asterisk follows results filed as active; i = inactive; ? = inconclusive; . = no result shown; ! = not confirmed by another sample; [ ] = another dose, or the depositor's remark. Unless noted, calls follow the shape of the dose curve; as a rule, active = well fitted curve in the direction sought with a large enough effect; inconclusive = small, poorly fitted or top-dose-only effect, or another doubt; inactive = no such curve, though single readings can be large; an effect the other way counts as inactive or inconclusive. Unless noted, % is scaled to controls: 0 for no effect and ±100 for the full control effect.

SMILES	APEX1 inh	WRN helicase inh	BLM inh	PI5P4Ka inh	FEN1 inhibitor	RECQ1 helicase
CCCCN(CC)c1nc(N)c(C#N)c(CC#N)c1C#N	-2%	-11%	-18%	-71*	-13%	i
COc1ccc2c(c1)CC/C(=C\c1ccc(OC)c(Cn3cccn3)c1)C2=O	3%	-8%	-9%	1	-18%	-1%
C/C(=N/NC(=O)c1cc2ccccc2cc1O)c1ccco1	-11%	-9%[11.6 µM]	-7%	-65*	1%	.
NS(=O)(=O)c1ccc(NC(=O)c2nc(S(=O)(=O)Cc3ccccc3F)ncc2Cl)cc1	.	.	.	.	2%	.
COc1cc(/C=N/NC(=O)c2cc(-c3ccco3)nc3ccccc23)cc(OC)c1O	?	-11%[11.6 µM]	-15%	?	-29%	-1%
O=C(Nc1nccs1)c1ccc(S(=O)(=O)N2CCOCC2)cc1	9%	4%	-2%	2	79µM*	-1%
NS(=O)(=O)c1ccc(O)c(N2C(=O)c3cccc4c(C(=O)O)ccc(c34)C2=O)c1	-3%	-12%	-5%	0	-3%	20%
COc1ccc(C(=O)Nc2nc(-c3nnn(-c4ccc(C(C)C)cc4)c3C)ns2)cc1	.	.	-3%	.	?	.
CCS(=O)(=O)C1=NN2C(=N)/C(=C\c3ccc(OC(=O)c4ccco4)c(OC)c3)C(=O)N=C2S1	-21%	-26%	-13%	-57*	-8%	.
CCOC(=O)c1cccc(N2C(=O)Nc3ccccc3N2O)c1	-2%	3%	-1%	3	-3%	5%
CCN(CC)CCN(C)c1ccc(/C=C/c2ccnc3ccccc23)cc1	.	.	.	.	-29%	.
CN(C)S(=O)(=O)c1cccc(C(=O)NC(=S)N(CCC#N)Cc2cccnc2)c1	-2%	-6%	0%	1	-1%	-18%
COc1cc(/C=C2\C(=O)ON=C2c2ccccc2)cc(OC)c1OC	-10%	-27%	2%	-25	-3%	-2%
O=C(c1coc(=O)c(Br)c1)N1CCC(C(O)(c2ccccc2)c2ccccc2)CC1	2%	-21%	4%	-22	0%	-17%
Cc1ccccc1-c1n[nH]c(=S)o1	9%	-9%	0%	-18	-6%	-4%
Cc1cc(C(=O)O)ccc1[C@H](N)C(=O)O	40µM*!	.	-2%	.	.	3%
CCCCCCCCNCCS(=O)(=O)NN1CCOCC1	-7%	-4%	.	-69*	-13%	.
CCC[C@@H](CN1CCC[C@H]1CN1C(N)=NC[C@@H]1Cc1ccccc1)N1C[C@@H]([C@H](C)CC)N(CCCC2CCCC2)C1=N	1%	-22%	.	-87*	-22%	.
COc1cccc(CNC(=O)c2ccc(-c3nc(CSc4ccccc4)c(C)o3)cc2)c1	.	.	-2%	.	15%	.
CO[C@H]1C[C@H](O[C@@H]2/C(C)=C/C[C@@H]3C[C@@H](C[C@]4(CC[C@H](C)[C@@H](C5CCCCC5)O4)O3)OC(=O)[C@@H]3C=C(C)/C(=N/O)[C@H]4OC/C(=C\C=C\[C@@H]2C)[C@]43O)O[C@@H](C)[C@@H]1O	0%	.	.	.	.	.
O=C(NN1C(=O)CSC1=S)C(=O)NN1C(=O)CSC1=S	2.2µM*	22µM*	87%	-67*	?	10µM*
COc1ccc(NC(=O)CN(c2ccccc2)S(=O)(=O)N(C)C)cc1Cl	14%	0%	-7%	6	5%	6%
Cc1oc(-c2ccc(F)cc2)cc1-c1nn2c(-c3ccoc3C)nnc2s1	?	?	?	-74*	-11%	?
COc1ccc(CNc2nc(NCc3ccc(OC)cc3)c3ncn(C(C)C)c3n2)cc1	?	.	-9%	.	.	-24%
Cc1nnc(NC(=O)C2CCN(S(=O)(=O)c3cc([N+](=O)[O-])ccc3Cl)CC2)o1	-7%	7%	.	-20	18%	.
SMILES	APEX1 inh	WRN helicase inh	BLM inh	PI5P4Ka inh	FEN1 inhibitor	RECQ1 helicase
O=C1C(=Cc2cccc(O)c2O)SC(=S)N1CCCN1CCOCC1	.	-31%[11.6 µM]	.	-71*	.	.
CCN(CC)CCCNC(=O)c1c2c(nc3ccccc13)C(=O)N(C1CCCCC1)C2	.	.	2%	.	-4%	.
C[N+]1(CC(=O)c2ccc(I)cc2)CCOCC1	.	.	.	.	18%	.
CCCCCCCc1c(C#N)c(N)[nH]c(=S)c1C#N	0%	-33%	-1%	-56*	3%	0%
Cc1c2cc[n+](CCN3CCCCC3)cc2c(C)c2c1[nH]c1ccc(O)cc12	.	28µM*	.	?	13µM*	.
O=C(C1CCC1)N1CCc2cc(S(=O)(=O)NC3CCCC3)ccc21	10%	2%	-4%	1	-6%	-6%
COc1ccc(-c2cc(C(=O)Nc3c(Cl)cccc3Cl)no2)cc1OC	.	.	-6%	.	3%	.
CSC1=NSC2=NC(=O)/C(=C/c3coc4ccccc4c3=O)C(=N)N12	-5%	35µM*	-15%	-61*	79µM*	-19%
CNc1nc(N/N=C/c2cc3c(cc2[N+](=O)[O-])OCO3)nc(Nc2ccccc2)n1	4%	-24%	-17%	-68*	-10%	-6%
CCCCN(Cc1ccccc1)C(=O)c1oc(=O)c2ccccc2c1-c1ccc(C)cc1	.	.	-9%	.	-4%	.
O=c1[nH]c(-c2ccc(Cl)cc2)cs1	-4%	-6%	1%	1	-14%	-10%
CN(C)CCNc1cccc2sc3ccc(O)cc3c(=O)c12	.	?	.	18	.	.
NC(=O)c1ccc(N=C2C(=O)Nc3ccc([N+](=O)[O-])cc32)cc1	-3%	4%	32µM*	5	?	i
O=c1[nH]c(=S)[nH]nc1Cc1ccc(Cl)c(Cl)c1	59%	-16%	-1%	-76*	2%	.
N#Cc1c(-c2cccc(Br)c2)cc(-c2ccco2)[nH]c1=O	-1%	?	?	-62*	4%	?
CCCCCCCCN1C(=O)[C@H](CC(=O)NCc2ccc(C)o2)C[C@@]2(C(=O)OC)CCCCC=C12	.	-15%	.	-65*	.	.
S=c1[nH]nc(-c2ccncc2)n1/N=C/c1cn(-c2ccccc2)nc1-c1ccccc1	13%	-3%	7%	-58*	13%	-8%
C#CCOCCOCCOCCNc1nc(N2CCN(C(=O)[C@H](CCCCN)n3cc([C@@H](N)C(C)CC)nn3)CC2)nc(N2CCN(C(=O)[C@H](Cc3cc4ccccc4[nH]3)n3cc([C@@H](N)C(C)CC)nn3)CC2)n1 (some centres not stated)	1%	?	.	-57*	-9%	.
CCNc1nc(NCC)n2c(SCC(=O)Nc3ccc(OC(F)F)cc3)nnc2n1	11µM*	-15%[11.6 µM]	.	-25	2%	.
Nc1nnc(-c2cccc3ccccc23)o1	-3%	.	.	.	.	.
O=C(O)c1cc(O)c2c(c1)[C@H]([C@H]1c3cc(C(=O)O)cc(O)c3C(=O)c3c(O[C@@H]4O[C@H](CO)[C@@H](O)[C@H](O)[C@H]4O)cccc31)c1cccc(O[C@@H]3O[C@H](CO)[C@@H](O)[C@H](O)[C@H]3O)c1C2=O	0.4µM*	.	.	.	.	.
CCC(Sc1ccc2nnc(-c3cccnc3)n2n1)C(=O)O (configuration not stated)	-4%	-6%	-1%	-58*	-18%	-2%
O=C(Cc1cccc2ccccc12)NN1C(=O)CSC1=S	-1%	-22%	-1%	-6	-1%	-16%
NS(=O)(=O)c1nn2cc(-c3ccccc3)nc2s1	-2%	.	1%	.	.	3%
C#CCOCCOCCOCCNc1nc(N2CCN(C(=O)CCCCCCCCCCNC(=O)[C@@H](CCC(=O)O)n3cc(CCCCCN)nn3)CC2)nc(N2CCN(C(=O)CCCCCCCCCCNC(=O)[C@H](CO)n3cc(CCCSC)nn3)CC2)n1	-3%	-3%	.	-2	7%	.
C=C1C=C(C(F)F)n2ncc(C(=O)NCc3ccccc3Cl)c2N1	40%	.	.	.	.	.
O=C(O)c1ccccc1NS(=O)(=O)c1cccc(-n2sc3ccccc3c2=O)c1	-7%	11µM*	1%	-97*	89µM*	.
CCn1c(=O)n(CC)c2cc(N3CCCCC3)c(NC(=O)Nc3ccccc3Cl)cc21	.	.	-5%	.	6%	.

Assay outcomes from PubChem BioAssay.
